Reference: PubChem BioAssay
A number with no mark means an inactive call. For some of these results: Entries with a potency or affinity are not part of this list. Activity calls are given as the source filed them. Unless noted, no rule for the calls is given here.

Experiments:
[1] = antimalarial activity against Dd2 strain (AID 2302;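 active = growth inhibition above 50% at the single 2 µM test dose, taken to imply half-maximal potency below 2 µM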;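 also: 0% = DMSO untreated growth and 100% = chloroquine plus artemisinin killed control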); conditions: P. falciparum Dd2 in RBCs, LDH growth readout, 72 h; at 2 µM; hits give high values
[2] = HepG2 cytotoxicity, primary screen, cytotoxicity control for P. falciparum antimalarial project, cell-based, ATP luminescence (AID 2303;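 active = inhibition above 50%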;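 also: 0% = DMSO wells and 100% = digitonin-killed cells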); conditions: HepG2 viability, 24-48 h, at 10 µM, hits give high values
[3] = target: L-lactate dehydrogenase (Plasmodium falciparum (isolate CDC / Honduras)) (UniProt Q27743); experiment: PfLDH activity inhibition – cell lysate, 3D7 strain, counter-screen for P. falciparum growth inhibition project (AID 2304);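 also: 0% = vehicle and 100% = reference inhibitor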; conditions: P. falciparum 3D7 crude extract, LDH APAD/NBT absorbance; at 2 µM; hits give high values
[4] = inhibition of 3D7 malaria parasite growth – strain 3D7 (AID 2306);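 also: 0% = DMSO wells and 100% = chloroquine plus artemisinin control wells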; conditions: P. falciparum 3D7 erythrocytic growth, LDH absorbance, 72 h; at 2 µM; hits give high values
[5] = target: Calcium-dependent protein kinase 1 (Plasmodium falciparum (isolate 3D7)) (UniProt P62344); experiment: PfCDPK1 kinase inhibitors, biochemical, TCAMS library (AID 1159585; cut-off not given, nearly all actives have IC50 up to about 0.98 µM;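 also: inhibitors leave more ATP so luminescence rises with inhibition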); conditions: recombinant PfCDPK1, Kinase-Glo ATP depletion luminescence
[6] = target: Plasmodium falciparum protein kinase 6 (PK6, PF3D7_1337100) (UniProt Q8IDW1); experiment: PfPK6 kinase inhibitors, biochemical, TCAMS library (AID 1159586); conditions: recombinant PfPK6, Kinase-Glo ATP depletion luminescence
[7] = target: Protein kinase 7 (PK7), Plasmodium falciparum 3D7 (PF3D7_0213400) (UniProt Q7YTF7); experiment: inhibition of Plasmodium PK7 catalytic activity – biochemical, TCAMS antimalarial set, Kinase-Glo luminescence (AID 1159587); conditions: recombinant PfPK7, Kinase-Glo ATP depletion luminescence
[8] = target: Calcium-dependent protein kinase 4 (Plasmodium falciparum (isolate 3D7)) (UniProt Q8IBS5); experiment: PfCDPK4 kinase inhibitors, biochemical, TCAMS library (AID 1159588; cut-off not given, nearly all actives have IC50 up to about 0.91 µM); conditions: recombinant PfCDPK4, Kinase-Glo ATP depletion luminescence
Sequence of Calcium-dependent protein kinase 4 (Plasmodium falciparum (isolate 3D7)) (Q8IBS5 whole entry, looked up): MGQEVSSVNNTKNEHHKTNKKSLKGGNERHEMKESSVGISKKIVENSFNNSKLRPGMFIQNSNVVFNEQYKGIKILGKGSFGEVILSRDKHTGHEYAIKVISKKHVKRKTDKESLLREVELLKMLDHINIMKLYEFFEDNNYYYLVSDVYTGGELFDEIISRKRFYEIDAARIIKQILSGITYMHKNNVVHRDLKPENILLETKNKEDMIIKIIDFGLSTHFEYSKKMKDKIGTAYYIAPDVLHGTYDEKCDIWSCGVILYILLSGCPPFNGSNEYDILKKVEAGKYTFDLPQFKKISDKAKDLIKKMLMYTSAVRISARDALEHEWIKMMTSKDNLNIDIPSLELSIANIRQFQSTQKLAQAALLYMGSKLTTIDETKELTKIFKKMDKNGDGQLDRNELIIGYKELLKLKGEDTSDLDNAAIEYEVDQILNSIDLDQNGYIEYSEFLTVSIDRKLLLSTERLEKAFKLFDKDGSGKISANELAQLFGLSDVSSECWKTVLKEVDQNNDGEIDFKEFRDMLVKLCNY

Sequence of Plasmodium falciparum protein kinase 6 (PK6, PF3D7_1337100) (Q8IDW1 1-305): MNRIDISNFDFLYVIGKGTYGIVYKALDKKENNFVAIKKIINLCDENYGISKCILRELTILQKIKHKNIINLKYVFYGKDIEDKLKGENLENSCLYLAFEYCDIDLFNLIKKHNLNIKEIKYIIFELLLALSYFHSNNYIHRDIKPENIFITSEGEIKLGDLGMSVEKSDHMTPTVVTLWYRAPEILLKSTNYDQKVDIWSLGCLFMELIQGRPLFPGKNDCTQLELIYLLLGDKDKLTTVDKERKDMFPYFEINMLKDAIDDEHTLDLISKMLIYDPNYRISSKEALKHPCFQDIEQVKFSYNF
Sequence of Calcium-dependent protein kinase 1 (Plasmodium falciparum (isolate 3D7)) (P62344 whole entry, looked up): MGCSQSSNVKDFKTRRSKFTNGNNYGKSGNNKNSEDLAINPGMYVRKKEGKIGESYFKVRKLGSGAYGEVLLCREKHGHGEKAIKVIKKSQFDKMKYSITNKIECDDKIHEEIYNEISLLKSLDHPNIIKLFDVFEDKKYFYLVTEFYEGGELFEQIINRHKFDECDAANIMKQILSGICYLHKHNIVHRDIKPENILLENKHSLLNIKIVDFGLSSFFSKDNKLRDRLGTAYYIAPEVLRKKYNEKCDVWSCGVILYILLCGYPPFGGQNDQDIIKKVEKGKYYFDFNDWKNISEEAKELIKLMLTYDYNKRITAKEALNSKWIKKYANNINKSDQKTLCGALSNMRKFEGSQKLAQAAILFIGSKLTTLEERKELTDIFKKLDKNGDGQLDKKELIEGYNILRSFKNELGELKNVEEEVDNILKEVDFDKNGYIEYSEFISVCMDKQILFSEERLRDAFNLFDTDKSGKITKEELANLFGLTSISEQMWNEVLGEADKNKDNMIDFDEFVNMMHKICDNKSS
Sequence of L-lactate dehydrogenase (Plasmodium falciparum (isolate CDC / Honduras)) (Q27743 whole entry, looked up): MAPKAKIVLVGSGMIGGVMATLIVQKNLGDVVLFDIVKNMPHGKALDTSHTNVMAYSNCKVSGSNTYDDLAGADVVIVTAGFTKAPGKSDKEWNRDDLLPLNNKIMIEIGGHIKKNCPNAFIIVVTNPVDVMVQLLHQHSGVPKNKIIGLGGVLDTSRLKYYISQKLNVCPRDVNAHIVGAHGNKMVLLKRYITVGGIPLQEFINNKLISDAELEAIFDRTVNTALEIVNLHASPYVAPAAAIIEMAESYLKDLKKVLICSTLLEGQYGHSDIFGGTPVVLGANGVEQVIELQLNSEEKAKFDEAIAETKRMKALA
Sequence of Protein kinase 7 (PK7), Plasmodium falciparum 3D7 (PF3D7_0213400) (Q7YTF7 1-343): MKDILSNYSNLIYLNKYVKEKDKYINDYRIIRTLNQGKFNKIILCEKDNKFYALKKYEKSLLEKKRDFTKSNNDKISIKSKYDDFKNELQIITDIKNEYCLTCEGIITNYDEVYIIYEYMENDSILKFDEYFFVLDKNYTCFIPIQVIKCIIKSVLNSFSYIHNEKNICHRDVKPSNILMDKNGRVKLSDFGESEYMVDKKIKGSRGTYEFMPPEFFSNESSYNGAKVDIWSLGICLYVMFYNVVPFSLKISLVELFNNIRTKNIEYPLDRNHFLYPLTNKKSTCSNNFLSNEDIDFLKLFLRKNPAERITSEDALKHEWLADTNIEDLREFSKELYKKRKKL

Compound	growth inhibition [1]	inhibition [2]	inhibition [3]	growth inhibition [4]	outcome [5]	outcome [6]	outcome [7]	outcome [8]
CC(C)C[C@H](Nc1ccc(C#N)c2ccccc12)C(=O)NC(C)(C)C12CC3CC(CC(C3)C1)C2	30%	19%	-1%	96% (active)	inactive	inactive	inactive	inactive
COc1ccccc1CCCON1C(N)=NC(N)=NC1(C)C	92% (active)	68% (active)	-1%	95% (active)	inactive	inactive	inactive	inactive
CC(C)c1sc(N2CCN(C)CC2)nc1C(=O)NCCc1ccc(Cl)c(Cl)c1	79% (active)	10%	-2%	98% (active)	inactive	inactive	inactive	inactive
COc1ccc(-c2ccc(NC(=O)c3cccc(C#N)c3)cc2)cc1CN1CCN(C)CC1	59% (active)	26%	8%	100% (active)	inactive	inactive	inactive	inactive
CCCNS(=O)(=O)c1ccc(NC(=O)C(C)Oc2ccc([N+](=O)[O-])cc2)cc1 (stereo not drawn)	37%	3%	3%	100% (active)	inactive	inactive	inactive	inactive
COCCN(C(=O)Cc1cccs1)C(C(=O)NCc1ccc(OC)cc1)c1ccc(C(C)C)cc1 (stereo not drawn)	59% (active)	-13%	4%	96% (active)	inactive	inactive	inactive	inactive
S=C(NN=Cc1ccccn1)Nc1ccc(Cl)c(Cl)c1	85% (active)	40%	5%	98% (active)	inactive	inactive	inactive	inactive
O=C(Nc1ccc(Cl)cc1)c1ccc(CN2CCCN(Cc3ccc(F)cc3)CC2)cc1	8%	48%	6%	91% (active)	inactive	inactive	inactive	inactive
C#CCNCc1ccc(-c2ccc(-c3nc4ccc(C(F)(F)F)cc4[nH]3)s2)cc1	28%	37%	0%	98% (active)	inactive	inactive	inactive	inactive
Cc1ccc2c(NC(=O)Nc3ccc(N(C)C)cc3)cc(C)nc2c1	20%	-6%	0%	98% (active)	inactive	inactive	inactive	inactive
Nc1nccc2ccc(-c3ccc(NC(=O)Nc4cc(C(F)(F)F)ccc4F)cc3)cc12	100% (active)	99% (active)	-3%	101% (active)	inactive	inactive	inactive	inactive
Cc1cccc2[nH]c(-c3ccc(-c4ccc(CNCc5ccccc5)cc4)cc3)nc12	90% (active)	5%	-2%	99% (active)	inactive	inactive	inactive	inactive
CCc1c(C)nc(-n2nc(C)cc2NC(=O)C2c3ccccc3Oc3ccccc32)[nH]c1=O	80% (active)	37%	1%	89% (active)	inactive	inactive	inactive	inactive
COc1ccc2nccc([C@@H](O)CN3CCC(NCc4cc5c(F)ccc(F)c5[nH]4)CC3)c2n1	76% (active)	22%	-6%	101% (active)	inactive	inactive	inactive	inactive
CN1CCC(NCc2cccc(-c3cccc(S(=O)(=O)NCc4ccccc4)c3)c2)CC1	6%	57% (active)	-2%	100% (active)	inactive	inactive	inactive	inactive
CS(=O)(=O)NCCCNCc1ccc(-c2ccc(-c3nc4ccc(C(F)(F)F)cc4[nH]3)s2)cc1	73% (active)	21%	-5%	99% (active)	inactive	inactive	inactive	inactive
CS(=O)(=O)c1ccc(OCCCN(Cc2ccccc2C(F)(F)F)c2ccc(C#N)c(C(F)(F)F)c2)cc1	76% (active)	4%	-5%	94% (active)	inactive	inactive	inactive	inactive
Cc1cc(NN=Cc2ccccc2[N+](=O)[O-])c2ccccc2n1	100% (active)	10%	-2%	100% (active)	inactive	inactive	inactive	inactive
O=c1cc(NCCCNCc2sc(Br)nc2Br)[nH]c2ccccc12	44%	1%	-2%	92% (active)	inactive	inactive	inactive	inactive
O=C(CCn1c2ccccc2c2ccccc21)NN=Cc1ccco1	-3%	6%	-3%	96% (active)	inactive	inactive	inactive	inactive
COc1cc2c(cc1OCCN1CCC(N)CC1)N(C(=O)/C=C/c1ccccc1Cl)CC2	18%	19%	-7%	91% (active)	inactive	inactive	inactive	inactive

Compound	growth inhibition [1]	inhibition [2]	inhibition [3]	growth inhibition [4]	outcome [5]	outcome [6]	outcome [7]	outcome [8]
COc1ccc(CN2CCC(CNCC(c3ccccc3)c3ccccc3)CC2)cc1	95% (active)	84% (active)	-4%	102% (active)	inactive	inactive	inactive	inactive
CCCCC(CC)NC(=O)[C@H]1CNCCN1C(=O)CCCc1ccccc1 (stereo partly drawn)	-1%	5%	1%	94% (active)	inactive	inactive	inactive	inactive
Cc1cc(NN=Cc2ccccc2F)c2cc(C(F)(F)F)ccc2n1	67% (active)	5%	2%	102% (active)	inactive	inactive	inactive	inactive
Cc1c(C(=O)NCc2ccncc2)sc2nc(-c3cccc([N+](=O)[O-])c3)cn12	29%	18%	-2%	97% (active)	inactive	inactive	inactive	inactive
CNC(=O)CNC(=O)COc1cccc2ccccc12	-6%	3%	-8%	98% (active)	inactive	inactive	inactive	inactive
Clc1cccc(C=NNc2ccnc3ccccc23)c1	44%	5%	4%	102% (active)	inactive	inactive	inactive	inactive
C(=N\Nc1nccc2sc(-c3cccnc3)cc12)/c1cccnc1	54% (active)	5%	5%	98% (active)	inactive	inactive	inactive	inactive
Cc1cc(NCCC(=O)Nc2ccccc2)nc(NCc2ccccc2C)n1	57% (active)	6%	-1%	100% (active)	inactive	inactive	inactive	inactive
CC(=O)N(C)c1cccc(C(=O)Nc2cccc(-c3cccc(-c4nc5c(C)cccc5[nH]4)c3)c2)c1	41%	15%	-9%	89% (active)	inactive	inactive	inactive	inactive
Oc1cccc(/C=N/Nc2ccnc3cc(Cl)ccc23)c1	95% (active)	-9%	0%	104% (active)	inactive	inactive	inactive	inactive
CC(C)(C)c1cc(Cn2ccnc2)cc(C(C)(C)C)c1O	3%	4%	-2%	85% (active)	inactive	inactive	inactive	inactive
NC1CCN(Cc2cccc(-c3ccc(-c4nc5ccccc5[nH]4)s3)c2)C1 (stereo not drawn)	62% (active)	36%	-1%	100% (active)	inactive	inactive	inactive	inactive
NC1=NC(c2ccccc2)(c2ccccc2)C(=O)N1CCCCc1ccccn1	56% (active)	10%	-4%	94% (active)	inactive	inactive	inactive	inactive
CC1(C)N=C(N)N=C(N)N1OCCCc1ccc(Cl)cc1Cl	95% (active)	54% (active)	0%	95% (active)	inactive	inactive	inactive	inactive
O=C(N[C@@H](CC1CCCCC1)C(=O)NCCN1CCCC1)c1ccc(O)c(-c2cccc(C(F)(F)F)c2)c1	55% (active)	-11%	-4%	99% (active)	inactive	inactive	inactive	inactive
CC[C@@H]([C@@H](Cc1cc2ccccc2s1)C(=O)N[C@@H](CCCCNC(=O)OCc1ccccc1)C(=O)Nc1ccccn1)N(O)C=O	70% (active)	36%	6%	96% (active)	inactive	inactive	inactive	inactive
COc1cc(-c2ccc3c(-c4ccc(C(=O)N5CCN(C)CC5)cc4)[nH]nc3n2)cc(OC)c1OC	54% (active)	27%	4%	91% (active)	inactive	inactive	inactive	inactive
CCOc1cc(C(=O)NCCN(CC)c2cccc(C)c2)ccc1-c1nc2ccc(Cl)cc2[nH]1	80% (active)	-1%	0%	102% (active)	inactive	inactive	inactive	inactive
CC[C@H](C)[C@@H](C(=O)N1CCOCC1)N1CC[C@H](NS(=O)(=O)CC(C)(C)c2ccc(Cl)cc2)C1=O	95% (active)	-1%	1%	101% (active)	inactive	inactive	inactive	inactive
O=C(Cc1cnc[nH]1)Nc1ccc(-c2ccc(-c3nc4ccc(C(F)(F)F)cc4[nH]3)s2)cc1	99% (active)	48%	0%	101% (active)	inactive	inactive	inactive	inactive
